B1: unnamed (peptide)
chain: TPTSGPPLLPPRNTM

Biological target: AgAbp1
Experiment: SPOT peptide array binding signal intensity (averaged, normalized) (arbitrary units (background-subtracted, floor 0; scale differs between SH3 domains)); higher = stronger binding of the SH3 domain to the peptide
Method in brief: (§1)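 E. coli BL21(DE3) was used to express GST-fused SH3 domains from four yeast species, which were then purified on glutathione Sepharose. These were incubated at 10 μg/ml in TBS-based blocking buffer overnight at 4°C on cellulose membranes carrying synthetic 15-mer peptides, in which cysteines were replaced by serines. Binding signal is the replicate average of normalized, background-subtracted spot intensity, in arbitrary units that differ between domains.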

Binder | SPOT peptide array binding signal intensity
B1 | ≤ 0

Biological target: AgBbc1
Experiment: as above
Method in brief: as §1

Binder | SPOT peptide array binding signal intensity
B1 | 128

Biological target: AgBem1-D1
Experiment: as above
Method in brief: as §1

Binder | SPOT peptide array binding signal intensity
B1 | ≤ 0

Biological target: AgBzz1-D1
Experiment: as above
Method in brief: as §1

Binder | SPOT peptide array binding signal intensity
B1 | 15

Biological target: AgBzz1-D2
Experiment: as above
Method in brief: as §1

Binder | SPOT peptide array binding signal intensity
B1 | ≤ 0

Biological target: AgCyk3
Experiment: as above
Method in brief: as §1

Binder | SPOT peptide array binding signal intensity
B1 | 6

Biological target: AgFus1
Experiment: as above
Method in brief: as §1

Binder | SPOT peptide array binding signal intensity
B1 | ≤ 0

Biological target: AgHof1
Experiment: as above
Method in brief: as §1

Binder | SPOT peptide array binding signal intensity
B1 | 21.2

Biological target: AgHse1
Experiment: as above
Method in brief: as §1

Binder | SPOT peptide array binding signal intensity
B1 | 65.5

Biological target: AgLsb1
Experiment: as above
Method in brief: as §1

Binder | SPOT peptide array binding signal intensity
B1 | 778

Biological target: AgLsb4
Experiment: as above
Method in brief: as §1

Binder | SPOT peptide array binding signal intensity
B1 | 5100

Biological target: AgMyo5
Experiment: as above
Method in brief: as §1

Binder | SPOT peptide array binding signal intensity
B1 | 124

Biological target: AgNbp2
Experiment: as above
Method in brief: as §1

Binder | SPOT peptide array binding signal intensity
B1 | ≤ 0

Biological target: AgRvs167
Experiment: as above
Method in brief: as §1

Binder | SPOT peptide array binding signal intensity
B1 | 801

Biological target: AgSho1
Experiment: as above
Method in brief: as §1

Binder | SPOT peptide array binding signal intensity
B1 | ≤ 0

Biological target: AgSla1-D1-D2
Experiment: as above
Method in brief: as §1

Binder | SPOT peptide array binding signal intensity
B1 | ≤ 0

Biological target: AgSla1-D3
Experiment: as above
Method in brief: as §1

Binder | SPOT peptide array binding signal intensity
B1 | 0.5

Biological target: CaAbp1-D1
Experiment: as above
Method in brief: as §1

Binder | SPOT peptide array binding signal intensity
B1 | ≤ 0

Biological target: CaAbp1-D2
Experiment: as above
Method in brief: as §1

Binder | SPOT peptide array binding signal intensity
B1 | ≤ 0

Biological target: CaBbc1
Experiment: as above
Method in brief: as §1

Binder | SPOT peptide array binding signal intensity
B1 | 153

Biological target: CaBem1-D1
Experiment: as above
Method in brief: as §1

Binder | SPOT peptide array binding signal intensity
B1 | 0.5

Biological target: CaBzz1-D1
Experiment: as above
Method in brief: as §1

Binder | SPOT peptide array binding signal intensity
B1 | 91

Biological target: CaBzz1-D2
Experiment: as above
Method in brief: as §1

Binder | SPOT peptide array binding signal intensity
B1 | 33.5

Biological target: CaCyk3
Experiment: as above
Method in brief: as §1

Binder | SPOT peptide array binding signal intensity
B1 | 1

Biological target: CaFus1
Experiment: as above
Method in brief: as §1

Binder | SPOT peptide array binding signal intensity
B1 | 25

Biological target: CaHof1
Experiment: as above
Method in brief: as §1

Binder | SPOT peptide array binding signal intensity
B1 | 4.75

Biological target: CaHse1
Experiment: as above
Method in brief: as §1

Binder | SPOT peptide array binding signal intensity
B1 | 100

Biological target: CaLsb1
Experiment: as above
Method in brief: as §1

Binder | SPOT peptide array binding signal intensity
B1 | 5.5

Biological target: CaLsb4
Experiment: as above
Method in brief: as §1

Binder | SPOT peptide array binding signal intensity
B1 | 5320

Biological target: CaMyo5
Experiment: as above
Method in brief: as §1

Binder | SPOT peptide array binding signal intensity
B1 | 36.8

From the supplement of paper PMC4466140
